For the assay, the target named is Menin (Homo sapiens) (UniProt O00255). Briefly: Confirmation of Inhibitors Targeting the Menin-MLL Interaction in MLL Related Leukemias: Competition With Fluorescein Labeled MLL-derived Peptide. Particulars: Fluorescence polarization, fluorescein-MLL peptide displacement from menin; series mostly up to 100 µM. Background: Polarisation of emitted light reports the rotation of a fluorescent probe.

Each structure is given as a SMILES string. Results filed as inconclusive are left out. Calls of active or inactive are those of the source. Calls come from the whole dose curve; as a rule, active = well fitted inhibition curve with a large enough effect in the polarisation, with a control signal flat (not every such curve was filed as active); inconclusive = small, poorly fitted or top-dose-only effect, or effect the other way, or a change in a side signal; inactive = no such curve, though single readings can be large or run the other way; the % refers to the polarisation.

Sequence of Menin (Homo sapiens) (O00255 whole entry, looked up): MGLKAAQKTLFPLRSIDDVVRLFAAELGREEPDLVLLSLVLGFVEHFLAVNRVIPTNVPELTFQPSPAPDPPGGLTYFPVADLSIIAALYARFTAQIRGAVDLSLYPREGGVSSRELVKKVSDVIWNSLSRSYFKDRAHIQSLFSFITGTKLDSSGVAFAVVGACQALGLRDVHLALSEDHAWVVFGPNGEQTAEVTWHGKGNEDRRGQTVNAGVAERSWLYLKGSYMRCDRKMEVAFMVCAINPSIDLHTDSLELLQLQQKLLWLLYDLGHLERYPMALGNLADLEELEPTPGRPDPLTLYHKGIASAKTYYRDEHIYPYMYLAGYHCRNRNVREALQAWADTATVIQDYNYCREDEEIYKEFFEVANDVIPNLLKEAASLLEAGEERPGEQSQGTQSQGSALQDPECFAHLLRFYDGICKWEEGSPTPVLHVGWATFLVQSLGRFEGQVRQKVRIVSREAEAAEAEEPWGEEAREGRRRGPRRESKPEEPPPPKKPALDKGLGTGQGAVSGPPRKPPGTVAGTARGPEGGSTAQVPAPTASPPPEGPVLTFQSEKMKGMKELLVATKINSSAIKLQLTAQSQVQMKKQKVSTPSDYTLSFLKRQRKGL

With `O=C(N/N=C/c1cn(-c2ccccc2)nc1-c1cc2ccccc2o1)c1ccccc1Br`, the compound was called inactive. To `COc1ccccc1CC(=O)Nc1ccc(-c2noc(COc3ccc(Br)cc3)n2)cc1` belongs “inactive”; to `NC(=O)C1CCN(C2=C(Cl)C(=O)c3ccccc3C2=O)CC1`, “inactive”. To `COc1ccc(-c2cc(=O)c3c(O)cc(O)c(-c4cc(-c5cc(=O)c6c(O)cc(OC)cc6o5)ccc4OC)c3o2)cc1` belongs “inactive”; to `COc1ccc(NC(=O)N2CC[C@@]3(CCCN(C(=O)c4csnn4)C3)C2)cc1`, “inactive”. Next, `Cc1ccc(-c2csc(NC(=O)c3ccc(S(=O)(=O)N4CCc5ccccc54)cc3)n2)cc1`: “inactive”; `O=c1oc2c(O)c(O)cc3c(=O)oc4c(O)c(O)cc1c4c23`: “inactive”; `CN(C)C(CNc1ncnc2sc3c(c12)CCCCC3)c1ccco1` (centres undefined): “inactive”.

In the case of `O=C(CC(Sc1ccc(Br)cc1)C(=O)O)c1ccc(F)cc1` (centres undefined), the compound was classed as inactive. To `Cc1ccc(NC(=O)C(C)N2C(=O)c3ccccc3C2=O)c(C)c1` (centres undefined) belongs “inactive”. On to `CC1CCCCN1S(=O)(=O)c1ccc(C(=O)Nc2ccccc2-c2nc3ccccc3[nH]2)cc1` (centres undefined), for which the compound was called inactive. Turning to `COC(CSc1nc(N)c2c3c(sc2n1)CN(C)CC3)OC`, the compound was classed as inactive.

With `COc1ccc(-c2csc(NC(=S)NC(=O)/C=C/c3ccc(C(C)C)cc3)n2)cc1OC`, the compound was classed as inactive.

Turning to `CC(C)Sc1nc(N2CCOCC2)c2c3c(sc2n1)COC(C)(C)C3`, the compound was called inactive. For `CN(C)c1ccc(N=Nc2ccc(C(=O)O)cc2)cc1`, the outcome was inactive. Next, `CN(C)CCc1c[nH]c2ccc(CC3COC(=O)N3)cc12` (centres undefined): “inactive”; `CC1CN(c2c3c(nc4ncnn24)CCCC3)CC(C)O1` (centres undefined): “inactive”; `COc1ccc(CCNCc2cc(C)n(-c3ccc(OC)cc3)c2C)cc1`: “inactive”.

In the case of `CCCCC(=O)NC(=S)Nc1nnn(CCC)n1`, the result was inactive. For `COc1cccc(NC(=O)N2CCCc3ccccc32)c1`, the result was inactive. Next, `CCCC(=O)NC(c1ccccc1Cl)c1ccc2cccnc2c1O` (centres undefined): “inactive”; `O=C(Nc1nccs1)C(Br)C(Br)c1ccccc1` (centres undefined): “inactive”; `CN(C)CCCOc1ccc2c(c1)Sc1ccccc1CC2=O`: “inactive”. Next, `CCOc1ccc2c(c1)C(NC(C)=O)C(=O)N2CCN1CCOCC1` (centres undefined): “inactive”; `O=C(CSc1nnnn1-c1ccc(O)cc1)N1N=C(c2ccc3ccccc3c2)CC1c1ccccc1` (centres undefined): “inactive”; `C[C@@H]1CN(C(=O)c2nc3ccc(Cl)cn3c2CNCC[C@@H]2C[C@@H]3C=C[C@H]2C3)C[C@H](C)O1`: “inactive”. In the case of `COC(=O)COc1ccc(C(C2C(=O)CC(C)(C)CC2=O)C2C(=O)CC(C)(C)CC2=O)cc1`, the call was inactive. As for `CCC(=O)NC(=S)Nc1ccc(-c2nc3ccc(C)cc3s2)cc1`, the call was inactive. Next, `O=C(C1=C(O)C(=O)N(CCN2CCOCC2)C1c1cccc(Br)c1)c1cccs1` (centres undefined): “inactive”; `COc1ccccc1NS(=O)(=O)c1cc(NC(=O)Nc2ccccc2)ccc1N1CCCCC1`: “inactive”. As to `CN(C)CCCNCC(=O)c1c(-c2ccccc2)n(C)c2ccccc12`, the outcome was inactive. As to `O=C(Nc1nnc(SCc2ccc(F)cc2)s1)c1ccc2c(c1)C(=O)N(c1ccccc1Cl)C2=O`, the compound was called inactive. To `C=C(C)[C@@H]1CC=C(CN2CCN(Cc3ccccc3)CC2)CC1` belongs “inactive”; to `CCCN(CCC)CCCNC(=O)c1cc2c(=O)[nH]c3ccccc3c2s1`, “inactive”.

Source of the values: PubChem BioAssay AID2783 (National Center for Advancing Translational Sciences (NCATS), 2010).
